CtBP-E1A inh = qHTS Assay for Inhibitors of the CtBP/E1A Interaction; CtBP / adenovirus E1A interaction (AlphaScreen); AlphaScreen GST-E1A/His-CtBP binding, 1536-well; hits give low values; activity change, % (no concentration beside the values); 340,000 compounds, 0.49% hits; AID 651724, 2012; in the data active = activity change below about -65%; inconclusive = mostly about -30% to -63%
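GST-E1A and His-tagged CtBP (125 nM each as 5X stock) were preincubated with pin-transferred compound for 2 h at 37 °C in the dark, then glutathione donor and nickel acceptor beads were added for 1 h before AlphaScreen reading.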
TDP1 cell CPT = qHTS for Inhibitors of human tyrosyl-DNA phosphodiesterase 1 (TDP1): qHTS in cells in presence of CPT; chicken DT40 Tdp1-/-;hTDP1 cells + 20 nM CPT, ATP luminescence, 48 h; Potency, µM (series often up to 46.2 µM), hits mostly inhibitors; 420,000 compounds, 12% hits; AID 686979, 2013; also: nearly all actives have a fitted effect of over 55% in size
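Chicken DT40 Tdp1-/- cells stably complemented with human TDP1 were seeded at 400 cells/well in medium containing 20 nM camptothecin, exposed to pin-transferred compounds, and grown at 37 °C for at least 48 hr. Viability was read as ATP luminescence.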
TDP1 inh = qHTS Assay for Inhibitors of Tyrosyl-DNA Phosphodiesterase (TDP1) | recombinant TDP1, AlphaScreen DNA substrate cleavage | Potency, µM (series often up to 130 µM), usual class: inhibitors | 350,000 compounds, 0.28% hits; also: nearly all actives have a fitted effect of over 40% in size
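Steps: enzyme plus compound, 15 min RT; add biotin/phosphotyrosine-FITC oligonucleotide (15 nM final), react 5 min; add donor/acceptor beads (10 ug/ml final), 10 min; read AlphaScreen. Tdp1 at 1 nM final.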
DT40 TDP1 no CPT = qHTS for Inhibitors of human tyrosyl-DNA phosphodiesterase 1 (TDP1): qHTS in cells in absence of CPT; DT40 Tdp1-/- hTDP1 cells, no CPT, ATP luminescence, 48 h; Potency, µM (titrated, usually from 46.2 µM), hits mostly inhibitors; 420,000 compounds, 15% hits; AID 686978, 2013; also: nearly all actives have a fitted effect of over 55% in size
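Seeded 400 DT40-hTDP1 cells/well (vehicle DMSO, no 20 nM CPT); pinned compounds; ≥48 hr at 37 °C; CellTiter-Glo luminescence as viability measure.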
Six1-Eya2 blk = qHTS Assay for Inhibitors of the Six1/Eya2 Interaction; activity change, % (no concentration beside the values); AlphaScreen GST-Six1/His-Eya2 binding, biochemical; hits give low values; 360,000 compounds, 0.56% hits; in the data active = activity change below about -65%; inconclusive = mostly about -30% to -63%
Target sequence (O00167 whole entry, looked up): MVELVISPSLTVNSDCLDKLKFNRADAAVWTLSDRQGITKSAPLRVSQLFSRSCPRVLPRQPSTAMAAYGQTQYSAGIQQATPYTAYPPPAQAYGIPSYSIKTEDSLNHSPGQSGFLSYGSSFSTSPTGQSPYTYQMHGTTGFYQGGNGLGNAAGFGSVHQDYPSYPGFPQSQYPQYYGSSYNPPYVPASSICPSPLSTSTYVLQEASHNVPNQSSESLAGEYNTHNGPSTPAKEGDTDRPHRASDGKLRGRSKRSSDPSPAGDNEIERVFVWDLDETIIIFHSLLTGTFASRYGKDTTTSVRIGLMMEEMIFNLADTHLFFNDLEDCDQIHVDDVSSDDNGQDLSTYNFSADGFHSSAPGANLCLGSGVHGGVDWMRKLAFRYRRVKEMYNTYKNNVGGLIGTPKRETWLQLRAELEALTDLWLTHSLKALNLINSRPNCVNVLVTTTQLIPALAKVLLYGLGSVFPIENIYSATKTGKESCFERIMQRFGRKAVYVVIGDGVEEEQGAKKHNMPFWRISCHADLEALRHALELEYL
Target sequence (Q15475 whole entry, looked up): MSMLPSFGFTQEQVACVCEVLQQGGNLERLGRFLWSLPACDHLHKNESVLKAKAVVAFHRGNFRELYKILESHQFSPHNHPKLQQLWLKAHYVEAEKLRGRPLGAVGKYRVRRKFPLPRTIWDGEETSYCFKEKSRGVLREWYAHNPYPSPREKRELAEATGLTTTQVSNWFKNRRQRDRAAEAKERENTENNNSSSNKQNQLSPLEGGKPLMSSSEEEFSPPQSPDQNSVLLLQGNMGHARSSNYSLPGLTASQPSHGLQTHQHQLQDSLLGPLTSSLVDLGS
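Six1/Eya2 binding was read as AlphaScreen signal after compounds were pinned into GST-Six1 plus His-tagged Eya2 (5X stock 250/500 nM) in pH 8.0 Tris/NaCl/TCEP buffer, beads added, then incubated 1 h, 37 C, dark.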
IL-1B inflam inh = qHTS for Inhibitors of Inflammasome Signaling: IL-1-beta AlphaLISA Primary Screen; THP-1 LPS/ATP IL-1B secretion, AlphaLISA, 16 h; hits give low values; activity change, % at 57.5 µM; 360,000 compounds, 4.7% hits; AID 743279, 2014; in the data active = activity change below about -50%; inconclusive = mostly about -30% to -49%
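Secreted IL-1B measured by AlphaLISA bead assay after 16 h compound exposure of THP-1 cells; compounds (final up to 57.5 uM) added 1 h before LPS (250 ng/mL) and ATP (1.25 mM) stimulation; lower signal means less secretion.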
A number is an active result; - = inactive; ? = inconclusive; . = no result given. Shown are actives, neighbours in structure and some others; about 18% of the full set was active somewhere. Unless noted, calls follow the shape of the dose curve; as a rule, active = well fitted curve in the direction sought with a large enough effect; inconclusive = small, poorly fitted or top-dose-only effect, or another doubt; inactive = no such curve, though single readings can be large; an effect the other way counts as inactive or inconclusive.

SMILES	CtBP-E1A inh	TDP1 cell CPT	TDP1 inh	DT40 TDP1 no CPT	Six1-Eya2 blk	IL-1B inflam inh
CN1C(=O)COc2c(C(=O)N[C@@H]3CN4CCC3CC4)cc(Cl)cc21	.	-	-	-	.	.
O=C(CC1CCCCC1)N1CCC(c2nc(-c3ccc(S(=O)(=O)N4CCCC4)cc3)no2)CC1	-	21µM	-	8.2µM	-	-
CC(O)(CS(=O)(=O)c1ccc(F)cc1)C(=O)Nc1ccc(C#N)c(C(F)(F)F)c1 (centres undefined)	.	15µM	-	11µM	.	.
C/C(=C\[C@@H](N)C(=O)O)CP(=O)(O)O	.	-	-	-	.	.
O=C(c1ccc(Cl)cc1)C1CCCN(Cc2cccc3ncccc23)C1 (centres undefined)	.	18µM	.	15µM	-	-
O=C(c1ccco1)N1CCN(C(=O)c2ccc(COc3ccc(Cl)cc3Cl)o2)CC1	-	25.9µM	.	?	-	-
Cc1cnc(SCc2ccccn2)nc1C1CCCN(C(=O)c2scc3c2CCCC3)C1 (centres undefined)	.	12µM	.	10µM	.	.
OC1CCC(Nc2ccn3nc(-c4cccc(OCc5ccccc5)c4)cc3n2)CC1 (centres undefined)	-	?	.	?	-	-
COC(=O)N1CCC2(CCN(CC(C)C)CC2)CC1	.	-	.	-	.	.
CN(C)c1ccc(C(O)P(=O)(OC2CCCCC2)OC2CCCCC2)cc1 (centres undefined)	-	?	.	-	-	-
Cc1cc(=O)oc2c1c(C)nn2-c1nn[nH]n1	-	21µM	-	?	-	-
Cc1cc(C)c(Cn2c3ccccc3c3cnn(CC(=O)NCc4ccc(Cl)cc4)c(=O)c32)c(C)c1	.	?	-	23.1µM	.	.
CC(C)(C)OC(=O)NCc1ccc(CNC(=O)c2nc[nH]c2C(=O)NCc2ccc(CNC(=O)OC(C)(C)C)cc2)cc1	-	14.6µM	-	20.6µM	-	-
Cc1c(C(=O)N2CCC(Cc3ccccc3)CC2)sc2ncnc(N3CCC(C)CC3)c12	-	20.6µM	-	?	-	-
CCOP(=O)(C#CC(C)(C)C)C(C)(O)c1ccccc1 (centres undefined)	-	-	-	-	-	-
COC(=O)C1=C(c2ccc(S(C)(=O)=O)cc2)C[C@@H]2CC[C@H]1N2C(=O)N1CCCCC1	-	-	.	-	-	-
Cc1cccc(NP(=O)(Oc2ccccc2F)Oc2ccccc2F)c1	-	?	-	?	-	-99
O=c1[nH]c(O)c(C=Nc2ccccc2Sc2ccccc2)c(=O)[nH]1	-	-	-	-	-	-
CC12C=CC(=O)C=C1CC(O)C1C2CCC2(C)C1CCC2(C)O (centres undefined)	-	-	.	-	-	-
Cc1ccc(Cl)cc1NC(=O)Cn1c(=O)oc2cc(S(=O)(=O)N3CCCCCC3)ccc21	.	14.6µM	-	16.4µM	.	.
C[C@H]1CNC(=O)c2c(C(=O)N3CCN(C(=O)OC(C)(C)C)CC3)ncn21	-	26µM	.	?	-	-
C/C=C(\C)C(=O)N[C@@H](c1ccccc1)[C@@H](O)C(=O)O[C@H]1C[C@@]2(O)[C@@H](OC(=O)c3ccccc3)C3[C@](C)(C(=O)[C@H](O)C(=C1C)C2(C)C)[C@@H](O)C[C@H]1OC[C@@]31OC(C)=O (some centres undefined)	-	0.046µM	.	0.16µM	-	-
COc1ccc(C(=O)N/N=C/C23CC[C@@H](O)CC2(O)CC[C@@H]2[C@@H]3CCC3(C)C(C4=CC(=O)OC4)CCC23O)cc1 (some centres undefined)	-	-	.	-	-	-71
CC(O)(CS(=O)(=O)c1ccccc1)C(=O)Nc1ccc(C(F)(F)F)cc1 (centres undefined)	-	-	-	-	-	-
CCOc1cc(CNC(C)C(O)c2ccccc2)cc(Cl)c1OCC (centres undefined)	-	?	-	?	-	?
SMILES	CtBP-E1A inh	TDP1 cell CPT	TDP1 inh	DT40 TDP1 no CPT	Six1-Eya2 blk	IL-1B inflam inh
CC(=O)NC(Cc1ccc(N(CCCl)CCCl)cc1)C(=O)NC(CC(C)C)C(=O)O (centres undefined)	-	?	-	15µM	-	-
O=C(c1ccc2c(c1)OCO2)C1CCCN(Cc2c(F)cccc2Cl)C1 (centres undefined)	-	-	-	?	-	-
CCOC(=O)c1ccc2[nH]c(-c3ccc(S(=O)(=O)F)cc3)cc(=O)c2c1	.	-	-	?	-	-
O=C(O)C1(Br)CC12c1ccccc1-c1ccccc12 (centres undefined)	-	-	.	-	-	-
CCc1ccc(NC(=O)c2ccc(F)c(S(=O)(=O)N3CCC4(CC3)OCCO4)c2)cc1	.	?	-	20.6µM	.	.
COc1cccc(-n2c(/C=C/c3ccccn3)nc3ccccc3c2=O)c1	-	?	.	?	-	-84.0
COc1ccccc1OCCCn1cc(C(=O)C2CC2)c2ccccc21	-	?	-	?	-	-
Cn1c(=O)oc2cc(S(=O)(=O)N3CCC(C(=O)N4CCN(c5ccc(F)cc5)CC4)CC3)ccc21	.	25.9µM	-	9.2µM	-	-
Cc1nc2ccc(Cl)cc2c(=O)n1-c1cccc(Cl)c1	-	?	.	?	-	-
O=[N+]([O-])c1cc(F)c(N2CCCCCC2)cc1N1CCNCC1	-	16µM	-	?	-	-
Cc1cc(N=Nc2ccccc2C)ccc1N	?	-	-	-	?	?
COc1cccc(OC)c1C1=NCC(=O)Nc2c1oc1ccc(Br)cc21	-	0.92µM	-	0.92µM	-	-
CC(=NNC(=S)N1CC2CCC(CC2)C1)c1nccs1	-97	0.021µM	.	0.026µM	-89	-100
CC(C)(COCC1CO1)COCC1CO1 (centres undefined)	.	.	-	.	.	.
Cc1ccc(Cl)cc1N1CCN(C(=O)C2CCN(S(=O)(=O)c3ccc4c(c3)oc(=O)n4C)CC2)CC1	.	1.2µM	-	0.73µM	.	.
C=C(C)CSc1nnc([C@@H](N)Cc2c[nH]c3ccccc23)o1	-	-	-	-	-	-

Screens: PubChem BioAssay, National Center for Advancing Translational Sciences (NCATS)
